Laboratory results as given in PubChem BioAssay AID624052 (National Center for Advancing Translational Sciences (NCATS), 2012).
Calls of active or inactive are those of the source.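 The calls were made as follows: active = IC50 at or below 10 µM; inconclusive = IC50 above 10 µM but below 20 µM; inactive = IC50 of 20 µM or more.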

biological target: Neuropeptide S receptor (Homo sapiens) (UniProt Q6W5P4); test: Robust Characterization of Calcium Signal Transduction Antagonists of the Neuropeptide S Receptor: SAR; conditions: CHO-NPSR cells, NPS-induced calcium fluorescence (FDSS)
Text: Neuropeptide S receptor (NPSR), previously known as GPR154, is a recently de-orphanized G protein coupled receptor. Its endogenous ligand is the 20 amino acids peptide Neuropeptide S (NPS). […] NPS and its receptor are found in various tissues. Specifically they are highly expressed in brain areas that have been implicated in modulation of arousal, stress and anxiety. Central administration of NPS in mice produces an unusual profile of activity by inducing wakefulness and arousal, while at the same time suppressing anxiety. Therefore, NPSR may represent a novel drug target for the treatment of sleep and anxiety disorders. To identify NPSR antagonists, we developed a cell-based assay with transfected NPS receptor. NPS can stimulate the production of cAMP as well as release intracellular calcium in Chinese hamster ovary cells stably expressing NPS receptor. This change in intracellular calcium can be detected using a calcium indicator dye on a calcium imaging plate reader system (FDSS). This particular assay uses a high density of sampling across concentration-response space to establish more confidence estimates of potency. NIH Chemical Genomics Center [NCGC] NIH Molecular Libraries Probe Production centers Network [MLPCN] MLPCN Grant: DA026210 Assay Submitter (PI): Heilig, Markus Alexander
A Chinese hamster ovary (CHO) cell line stably expressing the NPS receptor (CHO-NPSR) was obtained from Dr. Heilig lab at NIAAA and maintained in F-12 Kaighn's media (Invitrogen, Carlsbad, CA, 21127) supplemented with 10 % FBS, 100 units/ml penicillin, 100 ug/ml streptomycin and 250 ug/ml geneticin at 37C, 5% CO2 in a humidified atmosphere. Before the assay, aliquots of cells were frozen and stored at -135C. The assay was performed on a FDSS-7000 kinetic plate reader in 1536-well format. For both agonist (1-220s) and antagonist (221-400s) phases, the maximums of kinetic fluorescence responses were converted separately into text files using the instrument's software data export utility. Data for agonist response were normalized to the controls for basal activity (DMSO only) and 100% activation (NPS). Data for antagonist response were normalized to the controls for basal activity (DMSO only) and 100% inhibition (No NPS control). AC50 values were determined from concentration-response data modeled with the standard Hill equation. NPS 1536-well FDSS assay protocol: (1) Frozen CHO-NPSR cells were thaw, washed once with fresh media and resuspended in F-12 Kaighn's media supplemented with 10 % FBS, 100 units/ml penicillin and 100 ug/ml streptomycin. Cells were plated at 3 ul/well (1200 cells) to black, clear-bottom, tissue-culture treated 1536-well plates, and then cultured at 37C, 5 % CO2 for 16 to 30 hours. […]

Chain of Neuropeptide S receptor (Homo sapiens) (Q6W5P4 whole entry, looked up): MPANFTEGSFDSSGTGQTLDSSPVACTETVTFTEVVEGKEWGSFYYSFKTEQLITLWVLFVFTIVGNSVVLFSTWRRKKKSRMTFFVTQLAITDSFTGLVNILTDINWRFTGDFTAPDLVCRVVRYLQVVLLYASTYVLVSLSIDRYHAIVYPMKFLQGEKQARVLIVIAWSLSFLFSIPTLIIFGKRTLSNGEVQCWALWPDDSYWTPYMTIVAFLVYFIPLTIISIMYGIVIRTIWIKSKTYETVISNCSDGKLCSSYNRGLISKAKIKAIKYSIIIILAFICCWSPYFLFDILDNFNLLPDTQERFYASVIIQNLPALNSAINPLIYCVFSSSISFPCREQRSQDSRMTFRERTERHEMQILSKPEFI

Structure (SMILES)	IC50
Cc1c(P(=S)(c2ccccc2)c2ccccc2)[n+]2ccccc2n1C/C=C/c1ccccc1	36.5 nM (active)
CCC(C)(CCN1CCOCC1)N(Cc1cc2ccccc2n(C)c1=O)C(=O)C1CCCCC1 (centres undefined)	57.8 nM (active)
O=C1OC(c2ccccc2)(c2ccccc2)N2CCN(C(=O)NCc3ccc(F)cc3)CC12 (centres undefined)	570 nM (active)
COc1ccc(C2c3c(ncn(CCN4CCOCC4)c3=N)Oc3ccc4ccccc4c32)cc1OC (centres undefined)	4940 nM (active)
